This note sets out measurements from PubChem BioAssay (NCATS).

Several values for one entry are separate records, joined by “and”; a condition that tells them apart may be missing. Equal values may be shown once. Inconclusive results are not listed. Activity calls are given as the source filed them. Unless noted, calls follow the shape of the dose curve; as a rule, active = well fitted curve in the direction sought with a large enough effect; inconclusive = small, poorly fitted or top-dose-only effect, or another doubt; inactive = no such curve, though single readings can be large; an effect the other way counts as inactive or inconclusive.

Experiment [1] is described as follows: Cell Viability - Hek293 (AID 427;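 active = compounds whose dose-response curve shows a full or clear partial loss of cell viability, called from curve shape rather than a numeric limit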;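 also: potency is read from the fitted curve at half-maximal effect; cells exposed to compound for 40 hours at 37 °C before reading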). The settings on record: qHTS. In a few lines:
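HEK293 cells in complete medium were exposed to compound for 40 hr at 37 °C, then cellular ATP was read by CellTiter-Glo luminescence. Data were normalized to DMSO (basal) and 100 uM tamoxifen (100% inhibition), and AC50 came from Hill fits.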
In general terms: Quantitative high-throughput screening tests each substance at several concentrations.

In experiment [2] the target is Mitogen-activated protein kinase 10 (Mus musculus) (UniProt Q61831). Put plainly: JNK3 AlphaScreen Assay (AID 530; active = well fitted curve in either direction with a large enough effect, not every such curve was filed as active;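 also: kinase came from lysate of stimulated human HepG2 cells; signal reports phosphorylation of biotinylated GST-cJun 1-79 at Ser73 with 10 µM ATP; % is scaled to controls: 0 for no effect and ±100 for the full control effect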). The settings on record: JNK3 lysate, c-Jun phosphorylation; series mostly up to 57.1 µM. In a few lines: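 Inhibitors reduce antibody binding to phosphorylated biotin-cJun, lowering AlphaScreen luminescence. Lysates from HepG2 cells pre-activated by IL-1beta plus TNF-alpha supplied JNK3; compounds were titrated.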
For orientation: Bead proximity is the source of the signal in Alpha formats.

The nature of experiment [3]: Cell Viability - HUV-EC-C (AID 542). Also: % is scaled to controls: 0 for no effect and ±100 for the full control effect; nearly all actives have a fitted effect of over 35% in size. The note with it: HUV-EC-C endothelial cell viability, qHTS; series mostly up to 92.2 µM. The essentials: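 qHTS cytotoxicity: HUV-EC-C, 1000 cells/well, 5 hr settle, compound 40 hr 37 °C, CellTiter-Glo, luminescence. AC50 via Hill equation.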
Experiment [4] is described as follows: Cellular Toxicity (caspase-3) HepG2 (AID 654).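 Also: cells exposed to compound for 16 hours before reading; 0% = DMSO alone and 100% = caspase signal from 100 µM tamoxifen.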 The settings on record: HepG2 caspase-3 activation, luminescence, 0% = DMSO only, 100% = tamoxifen; series mostly up to 92.2 µM. In a few lines:
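Cells plated 5 hr at 37 °C, compound added, incubated 16 hr at 37 °C. Caspase-Glo 3/7 reagent followed, 20 min at room temperature, then luminescence read. Activation scored as signal increase; AC50 from Hill fit.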

Experiment [5] in a line: Cellular Toxicity (caspase-3) BJ (AID 658). The note with it: BJ fibroblasts, luminescence, normalized: DMSO 0%, staurosporine 100%; series mostly up to 91.7 µM. The essentials: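 Luminescent aminoluciferin-substrate cleavage reports caspase 3/7 activity in normal human BJ fibroblasts after 16 hr compound exposure at 37 °C. Normalized to DMSO (basal) and 10 uM staurosporine (100%); AC50 from Hill fit of concentration-response.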

Experiment [6] can be described thus: MultiTox-Fluor Cytotoxicity Assay - LYMP1-002 - Live Cells (AID 955). Also: % is scaled to controls: 0 for no effect and ±100 for the full control effect. The settings on record: LYMP1-002 lymphoblastoid live-cell protease fluorescence viability; series mostly up to 46.1 µM. In a few lines: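 Read-out is live-cell protease activity (cell-permeant GF-AFC substrate, fluorescence Ex/Em=405/510), where a decrease indicates acute toxicity. Human lymphoblastoid cells were treated 16 hours at 37 C in a concentration series, and AC50 values came from standard Hill modelling.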

Experiment [7] can be described thus: MultiTox-Fluor Cytotoxicity Assay - LYMP1-003 - Dead Cells (AID 961).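 Also: 0% = DMSO and 100% = tetraoctylammonium bromide; nearly all actives have a fitted effect of over 70% in size.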 The note with it: LYMP1-003 lymphoblastoid cells, dead-cell protease fluorescence; series mostly up to 92.2 µM. The essentials: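 LYMP1-003 human lymphoblastoid cells (2500/well) exposed to compound 16 h at 37 C in complete medium; dead-cell protease read with bis-AAF-R110 fluorescence (Ex/Em 485/520) after 60 min at room temperature. Normalized to DMSO and 15 uM tetraoctylammonium bromide; AC50 from Hill fit.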

Experiment [8] is described as follows: Cell Viability - LYMP1-003 - Assay at 24 hr (AID 963).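 Also: plate controls were DMSO only for no effect and tetraoctylammonium bromide positive control for full effect.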 The note with it: LYMP1-003 lymphoblastoid cell viability; series mostly up to 92.2 µM. The essentials:
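Cells seeded at 2500/well, 5 hr at 37 C; compounds added; 24 hr at 37 C; CellTiter-Glo added, 30 min room temperature; luminescence read. Decrease in ATP taken as cytotoxicity, AC50 from Hill modelling.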

The nature of experiment [9]: Cell Viability - LYMP2-005 (AID 967).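 Also: plate controls were DMSO only for no effect and 92 µM tetraoctylammonium bromide control for full effect.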 The settings on record: LYMP2-005 lymphoblastoid cell viability; series mostly up to 92.2 µM. The essentials: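 CellTiter-Glo luminescence (cellular ATP) read-out; LYMP2-005 lymphoblastoid cells, 2500/well, 5 h pre-incubation, then 24 h compound exposure at 37 C in complete medium. Tetraoctylammonium bromide positive control; AC50 by standard Hill fit.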

A short description of experiment [10]: Cell Viability - LYMP2-013 (AID 970).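 Also: 0% = DMSO only and full inhibition = tetraoctylammonium bromide control; nearly all actives have a fitted effect of over 55% in size.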 The settings on record: LYMP2-013 lymphoblastoid cells viability; series mostly up to 92.2 µM. The essentials:
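qHTS; 2500 lymphoblastoid cells/well; 5 hr 37 C settle; cpd 24 hr 37 C; CellTiter-Glo, 30 min RT; luminescence. AC50 = Hill fit.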

A short description of experiment [11]: Cell Viability - LYMP2-015 (AID 971).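 Also: 0% = DMSO only and full effect = 92 µM tetraoctylammonium bromide; nearly all actives have a fitted effect of over 55% in size.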 The settings on record: LYMP2-015 lymphoblastoid cell viability; series mostly up to 92.2 µM. In a few lines:
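Luminescent ATP read-out (CellTiter-Glo) served as the viability measure after lymphoblastoid cells were exposed to compounds for 24 hours at 37 C. Concentration-response data were fitted with the Hill equation to give AC50.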

The nature of experiment [12]: Cell Viability - LYMP2-019 (AID 973).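 Also: 0% = DMSO alone and full effect = 92 µM tetraoctylammonium bromide; nearly all actives have a fitted effect of over 55% in size.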 The settings on record: LYMP2-019 lymphoblastoid cell line viability; series mostly up to 92.2 µM. The essentials: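 Luminescent ATP read-out (CellTiter-Glo, 30 min room temperature) served as the viability measure after 24 hr treatment of lymphoblastoid cells at 37 C. Concentration-response data were fitted to the Hill equation for AC50.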

The nature of experiment [13]: Cell Viability - LYMP2-023 (AID 975).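 Also: cellular ATP measured by luciferase luminescence as viability proxy; plate controls were DMSO only for no effect and 92 µM tetraoctylammonium bromide control for full effect; nearly all actives have a fitted effect of over 55% in size.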 The note with it: LYMP2-023 lymphoblastoid cell viability; series mostly up to 92.2 µM. The essentials:
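2500 cells/well, 5 hr 37 C; cpd 24 hr 37 C; CellTiter-Glo, 30 min RT; luminescence. qHTS conc-response, Hill fit -> AC50. Pos ctrl tetraoctylammonium bromide.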

Experiment [14] in a line: Cell Viability - LYMP2-007 (AID 979).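 Also: cells exposed to compound for 24 h before reading; 0% = DMSO only and the negative end = 92 µM tetraoctylammonium bromide; nearly all actives have a fitted effect of over 60% in size.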 The settings on record: LYMP2-007 lymphoblastoid cell viability; series mostly up to 92.2 µM. In a few lines:
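Luminescent ATP signal (CellTiter-Glo) serves as the viability read-out after 24 hr compound treatment of lymphoblastoid cells in complete medium at 37 C. Concentration-response data were fitted to the Hill equation to give AC50 values.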

Experiment [15] can be described thus: Cell Viability - LYMP2-024 (AID 988).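 Also: plate controls were DMSO only for no effect and 92 µM tetraoctylammonium bromide for full effect; nearly all actives have a fitted effect of over 60% in size.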 The note with it: LYMP2-024 lymphoblastoid cell viability; series mostly up to 92.2 µM. The essentials: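 Steps: seed 2500 cells/well, 5 hr 37 C; add compound, 24 hr 37 C; add CellTiter-Glo, 30 min room temperature; read luminescence. AC50 derived by Hill modelling of concentration-dependent ATP loss.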
For experiment [16], the target named is Vitamin D3 receptor (Homo sapiens) (UniProt P11473). Put plainly: qHTS assay for small molecule agonists of vitamin D receptor signaling (AID 588543; calls by dose curve;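 also: 0% = DMSO basal and 100% = reference agonist control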). The note with it: HEK293T VDR-UAS-bla, beta-lactamase ratio, 16 h; series mostly up to 76.8 µM. The essentials:
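GeneBLAzer VDR-UAS-bla HEK293T cells in 2% charcoal-stripped FBS medium were dosed with compound titrations for 16 h at 37 °C; CCF4 β-lactamase readout (405 nm ex, 460/530 nm em). EC50 and efficacy from Hill fits, normalized to 50 nM calcitriol (100%) and DMSO (0%).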

In experiment [17] the target is Thyroid hormone receptor beta (Homo sapiens) (UniProt P10828). Put plainly: qHTS assay for small molecule agonists of thyroid hormone receptor beta signaling (AID 588545; calls by dose curve;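 also: 0% = DMSO only and 100% = 10 nM T3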). The settings on record: TR-UAS-bla GripTite HEK 293, beta-lactamase ratio, agonist mode, 18 h; series mostly up to 76.7 µM. In a few lines: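 Efficacy and EC50 values derive from Hill fits of qHTS titration data, normalized to 10 nM T3 and DMSO-only wells. HEK 293 reporter cells were stimulated for 18 hrs at 37 C, with beta-lactamase activity measured by CCF4 fluorescence.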
Sequence of Thyroid hormone receptor beta (Homo sapiens) (P10828 whole entry, looked up): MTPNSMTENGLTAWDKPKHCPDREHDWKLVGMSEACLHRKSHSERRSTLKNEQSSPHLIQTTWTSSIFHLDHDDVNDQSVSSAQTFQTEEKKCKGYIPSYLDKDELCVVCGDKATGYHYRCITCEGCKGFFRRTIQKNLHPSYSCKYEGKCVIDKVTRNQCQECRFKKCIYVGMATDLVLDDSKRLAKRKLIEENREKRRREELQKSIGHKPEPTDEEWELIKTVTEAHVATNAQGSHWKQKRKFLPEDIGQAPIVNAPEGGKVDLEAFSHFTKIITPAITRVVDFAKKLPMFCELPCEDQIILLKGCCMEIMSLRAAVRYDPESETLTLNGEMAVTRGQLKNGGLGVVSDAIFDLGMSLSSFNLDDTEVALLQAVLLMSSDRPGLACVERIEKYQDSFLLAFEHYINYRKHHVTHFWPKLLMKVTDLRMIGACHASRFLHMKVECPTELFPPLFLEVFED

Experiment [18] can be described thus: qHTS assay for small molecule antagonists of retinoid X receptor alpha signaling (AID 588546).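 Also: cells stimulated with 9-cis-retinoic acid as agonist; % is scaled to controls: 0 for no effect and ±100 for the full control effect.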 The note with it: HEK293T RXRa-UAS-bla, beta-lactamase ratio, antagonist mode; measured here: W530 green channel, cytotoxicity proxy. The essentials: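 Beta-lactamase reporter inhibition, read as CCF4 fluorescence ratio (ex 405, em 460/530 nm) after 2 h at RT. HEK293T UAS-bla cells, 2500/well, were stimulated with 9-cis-RA at 500 or 100 nM final alongside test compound for 18 h at 37 C.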

Experiment [19] is described as follows: qHTS assay for small molecule activators of the p53 signaling pathway (AID 651743; active = well fitted activation curve with a large enough effect in the signal ratio, not every such curve was filed as active; the % refers to the signal ratio; also: % of control where 0% means no effect). The note with it: HCT-116 p53RE-bla, beta-lactamase FRET ratio, 16 h; activation: stronger effect = higher value. The essentials:
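Cell-based beta-lactamase reporter (p53 response elements, HCT-116 background). After a 5-hour preincubation, cells received compound for 16 hours at 37 C; substrate development ran 2 hours at room temperature.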

A short description of experiment [20]: Cell Viability - LYMP2-017 (AID 972). The note with it: LYMP2-017 lymphoblastoid cell viability; series mostly up to 92.2 µM. In a few lines:
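2500 cells/well, 5 h 37 C; cpd 24 h 37 C in complete medium; CellTiter-Glo, 30 min RT; luminescence (ATP). AC50 via Hill fit, qHTS.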

Sequence of Vitamin D3 receptor (Homo sapiens) (P11473 whole entry, looked up): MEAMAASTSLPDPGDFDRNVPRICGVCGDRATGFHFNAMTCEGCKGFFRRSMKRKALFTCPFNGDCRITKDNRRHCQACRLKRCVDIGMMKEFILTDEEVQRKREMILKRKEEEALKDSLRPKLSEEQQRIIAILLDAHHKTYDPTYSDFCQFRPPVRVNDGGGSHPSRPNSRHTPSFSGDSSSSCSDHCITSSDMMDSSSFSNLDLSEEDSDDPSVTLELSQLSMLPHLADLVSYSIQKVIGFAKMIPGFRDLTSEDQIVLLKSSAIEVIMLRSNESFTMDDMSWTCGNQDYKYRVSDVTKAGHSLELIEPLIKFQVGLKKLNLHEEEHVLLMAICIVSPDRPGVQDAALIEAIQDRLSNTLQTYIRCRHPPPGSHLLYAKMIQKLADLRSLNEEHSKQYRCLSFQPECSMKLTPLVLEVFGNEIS

Regarding `Cc1cccc(N)c1C`, the Potency in experiment [1] is > 92 µM (inactive). Besides, the Potency entry in experiment [2], in experiment [3], in experiment [7], in [9], in experiment [10] and in [11] was “inactive” in each case. In addition, the Potency result in experiment [12], in [13], in experiment [14], in experiment [15] and in experiment [17] was “inactive” throughout. For the same molecule, the molecule was called inactive in experiment [4], in [5], in experiment [6], in experiment [8] and in experiment [16]. In addition, the max response in [18] was -9%. In experiment [19], the activation is 12.1% (inactive).
As to `CC(C)(COCC1CO1)COCC1CO1` (stereo not drawn), in experiment [1], the Potency was > 92 µM (inactive). For the same molecule, the Potency entry in [2], in experiment [3], in experiment [7], in [9], in [10] and in experiment [11] was “inactive” in each case. The Potency result in [20], in experiment [12], in experiment [13], in [14] and in [15] was “inactive” each time. Besides, the molecule was called inactive in [5], in experiment [8] and in experiment [16]. Besides, the max response in experiment [18] was 21.1%. In addition, the activation in [19] is 6.6% (inactive).
In the case of `CC[N+](=O)[O-]`, the Potency in experiment [1] is > 92 µM (inactive). Further, the Potency result in experiment [2], in experiment [3], in experiment [7], in experiment [9], in experiment [10] and in experiment [11] was “inactive” in each case. For the same molecule, the Potency result in [20], in experiment [12], in experiment [13], in experiment [14] and in experiment [15] was “inactive” throughout. Moreover, the call in [5], in experiment [6], in experiment [8] and in experiment [16] was inactive. Besides, the max response in experiment [18] is -3.61%. For the same molecule, the activation in experiment [19] was -3.29% (inactive).
Take `Nc1ccc(Cc2ccc(N)c(Cl)c2)cc1Cl`: the Potency in [1] was > 92 µM (inactive). Further, the Potency entry in experiment [2], in experiment [7], in experiment [9], in experiment [10], in experiment [11] and in experiment [20] was “inactive” throughout. Moreover, the Potency entry in experiment [12], in experiment [13], in experiment [14] and in [15] was “inactive” throughout. The outcome in [4], in [5], in experiment [6], in experiment [8] and in [16] was inactive. In experiment [18], the max response was -5.52%. Also, the activation in experiment [19] was -1.58% (inactive).
For `Brc1ccc(Oc2ccc(Br)cc2Br)c(Br)c1`, the Potency result in experiment [3], in experiment [7], in experiment [9], in experiment [10], in [11] and in experiment [20] was “inactive” each time. For the same molecule, the Potency entry in [12], in [13], in [14], in experiment [15] and in experiment [17] was “inactive” each time. The result in [4], in [5], in experiment [6], in experiment [8] and in experiment [16] was inactive. Also, the activation in experiment [19] is 2.43% (inactive).
Turning to `Cc1ccc(OP(=O)(Oc2ccc(C)cc2)Oc2ccc(C)cc2)cc1`, the Potency in experiment [1] was > 92 µM (inactive). In addition, the Potency result in experiment [3], in experiment [7], in experiment [9], in [10], in experiment [11] and in [20] was “inactive” throughout. Besides, the Potency entry in experiment [12], in [13], in experiment [14], in experiment [15] and in [17] was “inactive” throughout. In addition, the call in [4], in experiment [5], in experiment [6], in [8] and in experiment [16] was inactive. Moreover, the max response in [18] was -10.5% and -16.2%. In addition, in experiment [19], the activation is 0.798% (inactive) and -5.64% (inactive).
